We go through one molecule from PubChem BioAssay AID2284186 (EPA ToxCast).

Each structure is given as a SMILES string. Active and inactive are the calls of the source. The calls were made as follows: active = hit-call score of the fitted dose curve at least 0.9, where 1 is the maximum; inactive = score below 0.9.

Chain of Glucocorticoid receptor (Homo sapiens) (P04150 whole entry, looked up): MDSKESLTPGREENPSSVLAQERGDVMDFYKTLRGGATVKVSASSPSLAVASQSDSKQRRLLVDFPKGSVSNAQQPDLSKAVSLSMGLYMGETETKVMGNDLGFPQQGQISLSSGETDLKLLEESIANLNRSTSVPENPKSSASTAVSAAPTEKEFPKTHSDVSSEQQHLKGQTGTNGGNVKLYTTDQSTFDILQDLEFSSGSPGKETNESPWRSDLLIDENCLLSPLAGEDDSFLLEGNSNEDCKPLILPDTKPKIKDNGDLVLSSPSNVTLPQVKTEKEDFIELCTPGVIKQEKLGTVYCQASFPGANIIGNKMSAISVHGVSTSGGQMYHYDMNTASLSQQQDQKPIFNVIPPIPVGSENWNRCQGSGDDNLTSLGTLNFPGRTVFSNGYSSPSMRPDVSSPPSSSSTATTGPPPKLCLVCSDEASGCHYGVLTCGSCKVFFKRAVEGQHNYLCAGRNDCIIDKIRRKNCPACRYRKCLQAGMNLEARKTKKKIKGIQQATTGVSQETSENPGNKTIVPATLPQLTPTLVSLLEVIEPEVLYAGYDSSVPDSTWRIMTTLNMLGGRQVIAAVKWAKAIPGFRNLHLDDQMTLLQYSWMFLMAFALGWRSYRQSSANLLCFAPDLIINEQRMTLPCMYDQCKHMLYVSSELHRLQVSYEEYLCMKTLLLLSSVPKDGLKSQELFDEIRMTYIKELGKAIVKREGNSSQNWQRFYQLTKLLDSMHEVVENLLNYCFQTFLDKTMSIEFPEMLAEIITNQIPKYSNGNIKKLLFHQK

The target in the assay is Glucocorticoid receptor (Homo sapiens) (UniProt P04150). The assay is described as follows: ERF_FR_NR_hGR: Eurofins (ERF) Nuclear Receptor (NR) Radioligand Binding LeadHunter Assay for human Glucocorticoid Receptor (GR) Agonism, conducted at France lab site. Here is the method:
ERF_FR_NR_hGR is a biochemical, single-readout assay that uses extracted gene-proteins in a cell-free assay. Measurements were taken 6 hour after chemical dosing in a 96-well plate. See GR Human Glucocorticoid NHR Binding (Agonist Radioligand) Assay, Cerep.ERF_FR_NR_hGR is an assay component calculated from the ERF_FR_NR_hGR assay. It is designed to measure radioligand binding using a type of binding reporter as detected by scintillation counting with radiometry technology.Data from the assay component ERF_FR_NR_hGR was analyzed at the assay endpoint, ERF_FR_NR_hGR, in the positive analysis fitting direction relative to DMSO as the negative control and baseline of activity. Using a type of binding reporter, gain-of-signal activity can be used to understand changes in binding as they relate to gene NR3C1. To generalize the intended target to other relatable targets, this assay endpoint is annotated to the nuclear receptor intended target family, where the subfamily is steroidal.
Human cells are incubated for 24 hours at 4C with [3H]dexamethasone ([…]) ligand and Dexamethazone as control inhibitor. Test Sample Requirements: Minimum for 1) Screen: 60 ul of 10 mM stock -OR- 1 mg (pre-weighed) for 10 uM final testing. 2) Dose Response: 90 ul of 10 mM stock -OR- 1 mg (pre-weighed) for a top concentration at 10 uM.
As usually defined, the AC50 is the concentration at which the activity in the assay is half-maximal. In the case of `O=C(/C=C/c1ccc(O)cc1)CC(=O)/C=C/c1ccc(O)cc1`, the AC50 was 969 nM (active).
